# Hits are enriched below; roughly 2.2% of the tested compounds scored in any of these assays.
# EWS-Fli inh = inhibitors of EWS/Fli oncoprotein transcriptional activity; inhibition, % at 12.6 µM; A673 NR0B1-luciferase reporter, viability-normalised; 0.67% of 350,000 active;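 active = mean inhibition of at least 50% after viability correction, with every replicate also passing that limit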;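 also: firefly luciferase signal divided by Alamar Blue viability fluorescence both relative to DMSO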
# LGR2 antag = Drosophila LGR2 receptor signaling inhibition; HEK293 LGR2, CRE-luciferase, bursicon-stimulated, 4 h; inhibition, % at 9.99 µM; 0.35% of 380,000 active;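 active = drop in luminescence signal, shown as inhibition above about 50% in the replicate tests, limit read from the data, passing the limit was not always enough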;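 also: agonist challenge used bursicon conditioned medium at about half maximal strength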
# PAX8 reporter = lowers PAX8-driven luciferase in RMG-I cells; RMG-I TPO-luciferase reporter, SteadyGlo, 24 h; inhibition, % at 12.6 µM; 1.2% of 360,000 active; AID 652154;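 active = mean replicate inhibition at least 60% with every replicate also reaching 60%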;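 also: luciferase light reporting Pax8 driven TPO promoter activity; plate controls were median of neutral control wells for no effect and mitoxantrone controls for full effect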
# LMP1 NFkB inh = inhibitors of Epstein-Barr LMP1-induced NF-kappaB reporter; AID 504558; 0.69% of 350,000 active; inhibition, % at 12.5 µM; LMP1-induced NF-kappaB luciferase reporter cells, luminescence; in the data active = inhibition above about 41%;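 also: 0% = neutral control wells and 100% = reference inhibitor control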
# Shn3 inh set2 = Schnurri-3 reporter inhibition in Clone20 osteoblasts; Clone20 osteoblast Shn3 3'UTR firefly luciferase, 24 h; inhibition, % at 12.5 µM; 0.52% of 360,000 active; AID 588674;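 active = mean inhibition of at least 75% with every replicate also reaching 75%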;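 also: 0% = median of neutral control wells and 100% = pilot-screen positive control compound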
# MITF TRPM1 inh = reduces MITF-dependent TRPM1 promoter luciferase signal | inhibition, % at 12.5 µM | 0.83% of 330,000 active | SK-MEL-5 TRPM1 promoter luciferase, 24 h;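 active = mean inhibition across replicates of 60% or more, whatever share of single replicates reaches that level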
# DNA binder FP = small molecule DNA binding by fluorescence polarization; AC35, µM (top dose mostly 68 µM), without a hit: at the top dose activity change, negative = DNA binding; shares compounds with EWS-Fli inh; salmon sperm DNA acridine orange fluorescence polarization; 2% of 640 active;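 active = fitted curve reaches a 35% signal fall AC35 below twice the sample's top valid tested dose, actives reach about 48 µM in these data; inactive = the rest, including activity in the rising direction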;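 also: lower polarization ratio signals compound binding to DNA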
# The depositor's hits bear a star; / = not tested or not shown.
SMILES,EWS-Fli inh,LGR2 antag,PAX8 reporter,LMP1 NFkB inh,Shn3 inh set2,MITF TRPM1 inh,DNA binder FP
COC(=O)[C@@H]1[C@@H](CO)[C@@H]2Cn3c(ccc(-c4ccccc4F)c3=O)[C@H]1N2Cc1cccnc1,0,22,-12,/,/,/,/
O=C1NC2C(=CC(O)C(O)C2O)c2cc3c(cc21)OCO3 (configuration not stated),56*,105*,123*,78*,90*,67*,-9%
Cc1cc(C)cc(N2C(=O)NC(=O)/C(=C\C=C\c3ccco3)C2=O)c1,61*,-4,66*,-30,52,94*,0%
N#Cc1cccc(-c2ccc([C@H]3[C@@H](CO)N4CCCCN(C(=O)Cc5ccncc5)C[C@@H]34)cc2)c1,/,-13,14,/,/,/,/
O=C1NC(=O)N(Cc2ccc(F)cc2)C(=O)/C1=C\C=C\c1ccco1,55*,7,24,-81,10,93*,-8%
CCc1ccc(N2C(=O)NC(=O)/C(=C\C=C\c3ccco3)C2=O)cc1,71*,-6,42,-8,39,102*,/
O=C(Cc1ccccc1)N1CCCCN2[C@H](CO)[C@H](c3ccc(C#Cc4ccccc4)cc3)[C@@H]2C1,/,10,-15,/,/,/,/
C=CCc1cc(OC)c2c(c1)OCO2,-5,12,/,-1,6,11,/
C/C=C/c1ccc([C@@H]2[C@H](CO)N3CCCCN(C(=O)Cc4ccncc4)C[C@@H]23)cc1,2,5,13,/,/,/,/
COc1ccc(-c2ccc([C@@H]3[C@@H](CO)N4CCCCN(C(=O)Cc5ccncc5)C[C@@H]34)cc2)cc1,-6,16,-16,/,/,/,/
C[C@]12CCC3C(CCC4=CC(O)CC[C@@]43/C=N/O)C1(O)CCC2C1=CC(=O)OC1 (some centres not stated),69*,82*,109*,3,14,86*,10%
O=C1NC(=O)N(c2ccccc2)C(=O)/C1=C\C=C\c1ccccc1,58*,-3,-6,-38,61,74*,-18%
C[C@H]1[C@H](OC(=O)CCC(=O)NCc2ccc(C(=O)O)cc2)O[C@@H]2O[C@@]3(C)CC[C@H]4[C@H](C)CC[C@@H]1C24OO3,/,/,/,-72,82,45,/
CC12CCC3C(CCC4(O)CC(O)CCC34C=NO)C1(O)CCC2C1=COC(=O)C1 (configuration not stated),74*,/,109*,62*,11,69*,-4%
CC(=O)OC1CC2(O)C3CCC4CC(O)CCC4(C)C3CCC2(C)C1C1=CC(=O)OC1 (configuration not stated),63*,90*,/,72*,-24,71*,-11%
COC(=O)[C@H]1[C@H](CO)[C@H]2Cn3c(ccc(C4=CCCCC4)c3=O)[C@@H]1N2CC1CCCC1,4,8,/,/,/,/,/
COC(=O)[C@@H]1[C@@H](CO)[C@@H]2Cn3c(ccc(-c4ccccc4)c3=O)[C@H]1N2CCc1ccccc1,0,-6,/,/,/,/,/
CCCN1[C@@H]2Cn3c(ccc(-c4ccc(F)cc4)c3=O)[C@H]1[C@@H](C(=O)OC)[C@@H]2CO,-3,-10,4,/,/,/,/
CC=Cc1ccc2n(c1=O)C[C@@H]1[C@@H](CO)[C@H](C(=O)OC)[C@H]2N1CC1CC1 (mixture of isomers),-6,2,/,/,/,/,/
C[C@H](CO)N1C[C@H](C)[C@@H](CN(C)C(=O)Oc2cccc3ccccc23)OCc2cnnn2CCCC1=O,4,-10,/,/,/,/,/
COc1ccc(OC(=O)N(C)C[C@H]2OCc3ccccc3-c3c(n(C)c4ccccc34)C(=O)N([C@H](C)CO)C[C@@H]2C)cc1,6,-1,/,/,/,/,/
C[C@]12CC[C@H]3[C@@H](CC[C@]4(O)C[C@@H](O)CC[C@]34C=O)[C@@]1(O)CC[C@@H]2C1=CC(=O)OC1,79*,84*,111*,38,2,86*,-4%
Cc1cc2c(C(C)C)c(O)c(O)c(C=O)c2c(O)c1-c1c(C)cc2c(C(C)C)c(O)c(O)c(C=O)c2c1O,58*,38,104*,/,92*,/,7%
CC(=O)OC1CC(OC2C(O)CC(OC3C(O)CC(OC4CCC5(C)C(CCC6C5CCC5(C)C(C7=CC(=O)OC7)C(O)CC65O)C4)OC3C)OC2C)OC(C)C1OC1OC(CO)C(O)C(O)C1O (configuration not stated),63*,87*,104*,30,8,86*,-3%
O=C(Cc1ccncc1)N1CCCCN2[C@H](CO)[C@@H](c3ccc(C#Cc4ccccc4F)cc3)[C@@H]2C1,-8,11,19,/,/,/,/
SMILES,EWS-Fli inh,LGR2 antag,PAX8 reporter,LMP1 NFkB inh,Shn3 inh set2,MITF TRPM1 inh,DNA binder FP
O=C(C1CC1)N1C[C@@H]2N[C@H](C1)[C@@H]2c1ccc(-c2ccncc2)cc1,80*,65*,85*,/,/,/,/
CN1C2CCC1/C(=C/c1ccccn1)C(=O)/C2=C\c1ccccn1,80*,102*,107*,93*,93*,97*,-3%
CC(=O)O[C@@H]1CC[C@]2(C)C3CC[C@@]4(C)C(C[C@@H](O)[C@@H]4O)C3[C@@H](OC(C)=O)C[C@H]2C1 (some centres not stated),2,9,/,3,54,-5,/
CCCCN1C(=O)/C(=C/C=C/c2ccco2)C(=O)NC1=S,9,-7,20,-4,9,3,/
C=CC1CN2CCC1C[C@@H]2CO (some centres not stated),12,/,-15,/,/,/,/
CC[C@@H]1C[C@H]2CC[C@H](O2)[C@H](C)C(=O)O[C@@H](C)C[C@@H]2CC[C@@H](O2)[C@@H](C)C(=O)O[C@H](C)C[C@H]2CC[C@H](O2)[C@H](C)C(=O)O[C@@H](C)C[C@@H]2CC[C@@H](O2)[C@@H](C)C(=O)O1,54*,20,/,/,/,/,5%
COc1ccc(C#Cc2ccc([C@H]3[C@@H](CO)N4CCCCN(C(=O)Cc5ccccc5)C[C@@H]34)cc2)cc1,11,16,15,/,/,/,/
N#Cc1cccc(-c2ccc([C@@H]3[C@H]4CN(C(=O)Cc5cccnc5)CCCCN4[C@H]3CO)cc2)c1,5,9,10,/,/,/,/
CC=Cc1ccc2n(c1=O)C[C@@H]1[C@@H](CO)[C@H](C(=O)OC)[C@H]2N1CC1CCCC1 (mixture of isomers),-6,-15,/,/,/,/,/
COC(=O)[C@@H]1[C@@H](C(=O)OC)C2(c3ccccc3-c3ccccc32)N(c2ccc(Cl)cc2)N1C#N,/,36,/,30,79,93*,/
COC(=O)C[C@]1(C(=O)OC)CN(C#N)N(c2ccc(Cl)cc2)C12c1ccccc1-c1ccccc12,/,78*,109*,90*,97*,96*,/

# Compound activity as filed in PubChem BioAssay.
